Six sequences from the supplement of paper PMC6555819 can be followed below.

Holding throughout (test): PBM binding z-score (relative to random genomic background probes); higher = stronger binding; sequences stand for … in GC…GCGATTGACAGCGTAGAATGAAGG
In experiment [1] the test system is FXR:RXRa (NR concentration 270 nM, RXRa partner concentration 90 nM). A digest of the protocol: (§1)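 Custom Agilent 4×180K protein-binding microarrays carried double-stranded probes, each with a 34-nt variable region. These regions held direct-repeat seeds, single-nucleotide variants, half-site ablations and random human genomic background sequences. Ligand-free nuclear receptor dimers were incubated on the arrays for 1 h, antibodies against each partner (one per run) detected binding, and scanned fluorescence was regression-normalized. Binding z-scores take the random background probes as reference.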

In experiment [2] the test system is LXRa:RXRa (NR concentration 270 nM, RXRa partner concentration 90 nM). The procedure, abridged: as §1
In experiment [3] the test system is LXRa homodimer (NR concentration 270 nM). A digest of the protocol:
as §1

Experiment [4] has as its system LXRb:RXRa (NR concentration 270 nM, RXRa partner concentration 90 nM). The procedure, abridged:
as §1

Experiment [5] relates to LXRb homodimer (NR concentration 270 nM). A digest of the protocol: as §1
In experiment [6] the test system is PPARa:RXRa (NR concentration 270 nM, RXRa partner concentration 90 nM). The procedure, abridged:
as §1

Experiment [7] deals with PPARg:RXRa (NR concentration 180 nM, RXRa partner concentration 90 nM). A digest of the protocol: as §1
In experiment [8] the test system is PPARg:RXRa 270nM:90nM, anti-RXR (NR concentration 270 nM, RXRa partner concentration 90 nM). The procedure, abridged: as §1
Experiment [9] deals with PPARg:RXRa 30nM:10nM, anti-RXR (NR concentration 30 nM, RXRa partner concentration 10 nM). The procedure, abridged: as §1
The subject of experiment [10] is PPARg:RXRa 90nM:30nM, anti-RXR (NR concentration 90 nM, RXRa partner concentration 30 nM). The procedure, abridged:
as §1

The subject of experiment [11] is PPARg:RXRa DBDmut IVT, anti-RXR (DBD mutation: RXRa K156A/R161A, NR concentration 270 nM, RXRa partner concentration 90 nM). The procedure, abridged:
as §1

For experiment [12], the system named is PPARg:RXRa IVT, anti-PPARg (NR concentration 270 nM, RXRa partner concentration 90 nM). The procedure, abridged:
as §1

Experiment [13] relates to PPARg DBDmut:RXRa IVT, anti-PPARg (DBD mutation: PPARg1 K132A/R137A, NR concentration 270 nM, RXRa partner concentration 90 nM). A digest of the protocol: as §1
Experiment [14] deals with PPARg DBDmut IVT, anti-PPARg (DBD mutation: PPARg1 K132A/R137A, NR concentration 270 nM). The procedure, abridged: as §1
For experiment [15], the system named is PPARg homodimer (NR concentration 180 nM). A digest of the protocol:
as §1

The test system of experiment [16] is PXR:RXRa (NR concentration 270 nM, RXRa partner concentration 90 nM). A digest of the protocol: as §1
Experiment [17] deals with PXR homodimer (NR concentration 270 nM). The procedure, abridged:
as §1

Experiment [18] has as its system RARa:RXR (NR concentration 270 nM, RXRa partner concentration 90 nM). A digest of the protocol:
as §1

The subject of experiment [19] is RARa homodimer (NR concentration 270 nM). The procedure, abridged:
as §1

The test system of experiment [20] is RARb:RXRa (NR concentration 270 nM, RXRa partner concentration 90 nM). A digest of the protocol:
as §1

On to CGTCCAATGTCATAGGAGGTCAGTGAAGACAGAT, for which the PBM binding z-score turned out to be 3.22 in experiment [1]; 4.74 in experiment [2]; 1.21 in experiment [3]; 2.36 in experiment [4]; 0.0659 in experiment [5]; 2.66 in experiment [6]. Besides, the PBM binding z-score in experiment [7] is 0.938; in [8] it was 0.958; in experiment [9] it was 0.0922; in [10] it was 0.565; in experiment [11], 0.186; in experiment [12], 1.95. Besides, the PBM binding z-score in experiment [13] was found to be 0.476; in experiment [14] it was 0.254; in [15], 1.72; in experiment [16], 3.91; in [17] it was 0.941; in [18], 2.69. For the same sequence, the PBM binding z-score in [19] came to 0.765; in experiment [20] it was 2.9.
With CCTTACGGGTCAATGACAGGTTATAGCATTTGGA, the PBM binding z-score in experiment [1] was found to be 6.33; in [2] it was 4.45; in experiment [3] it was 1.11; in [4], 3.68; in experiment [5], 0.333; in [6] it was 5.07. The PBM binding z-score amounted to 3.44 in experiment [7]; 3.62 in experiment [8]; 1.13 in [9]; 2.5 in experiment [10]; 2.52 in [11]; 2.91 in [12]. The PBM binding z-score in experiment [13] came to 0.126; in [14], 0.222; in experiment [15], 4.22; in [16], 3.44; in [17] it was 0.512; in experiment [18] it was 4.2. Moreover, the PBM binding z-score in experiment [19] is 0.757; in experiment [20], 3.97.
On to CGAACTAGGTCATCCAGGACAGTTAATACATTGA, for which the PBM binding z-score in [1] turned out to be 4.18; in [2], 2.59; in [3], 0.501; in [4], 2.29; in [5], 0.155; in experiment [6], 4.77. The PBM binding z-score worked out at 7.57 in experiment [7]; 6.32 in experiment [8]; 3.81 in experiment [9]; 5.9 in experiment [10]; 7.93 in experiment [11]; 8.11 in [12]. Further, the PBM binding z-score in [13] turned out to be 4.57; in [14], 2.72; in experiment [15] it was 2.19; in [16] it was 2.02; in experiment [17], 1.63; in experiment [18], 2.6. In addition, the PBM binding z-score in experiment [19] stood at 1.19; in experiment [20] it was 3.72.
For TGAATGAGGTTAAAGATCATGGAACGTGGCGTCG, the PBM binding z-score was 3.15 in experiment [1]; 2.8 in experiment [2]; -0.213 in experiment [3]; 1.93 in experiment [4]; -0.192 in [5]; 4.81 in [6]. The PBM binding z-score in [7] worked out at 6.66; in [8], 6.58; in experiment [9], 4.73; in experiment [10], 6.88; in [11] it was 1.79; in experiment [12], 3.19. Also, the PBM binding z-score in [13] is 0.0999; in experiment [14], -0.204; in [15], 0.9; in experiment [16] it was 2.49; in experiment [17] it was 0.119; in experiment [18], 3.73. The PBM binding z-score in experiment [19] worked out at 0.174; in [20], 2.04.
As to CCTACAGGGCCATTCAGAGGTCATTGATCATATG, the PBM binding z-score was found to be 3.14 in experiment [1]; 4.65 in experiment [2]; 6.45 in experiment [3]; 3.82 in experiment [4]; 0.447 in experiment [5]; 3.5 in [6]. For the same sequence, the PBM binding z-score in experiment [7] was found to be 0.853; in [8], 1.79; in experiment [9], 0.168; in [10], 0.721; in experiment [11], 0.235; in experiment [12] it was 0.996. Further, the PBM binding z-score in experiment [13] was -0.322; in experiment [14], -0.38; in experiment [15] it was 1.96; in [16], 5.17; in experiment [17], 2.91; in experiment [18], 5.04. Further, the PBM binding z-score was determined as 0.639 in experiment [19] and 3.47 in experiment [20].
Take CATACAGAGTCAGCTAGGCCAGAGTAGGGACGGC: the PBM binding z-score in experiment [1] is -0.451; in experiment [2], -0.383; in [3], -0.608; in experiment [4] it was -0.891; in [5], -0.106; in experiment [6] it was -0.478. Further, the PBM binding z-score in [7] was 0.472; in experiment [8], -0.324; in experiment [9] it was -0.369; in [10], -0.479; in experiment [11], -0.267; in experiment [12], 0.0883. The PBM binding z-score in experiment [13] was 0.15; in [14], 0.197; in experiment [15] it was -0.174; in [16] it was -0.875; in [17], -0.632; in experiment [18], -0.635. The PBM binding z-score in experiment [19] was -0.132; in experiment [20], 0.148.
